Assay outcomes: PubChem, National Center for Advancing Translational Sciences (NCATS)
HT1080-NT tox: kills 2HG-producing HT-1080-NT fibrosarcoma cells; AID 686970; 1.6% of 360,000 active; Potency, µM (top dose mostly 46.1 µM), usual class: cytotoxic; HT-1080-NT fibrosarcoma viability, CellTiter-Glo ATP luminescence, 48 h;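 further: NT is the 2HG producing partner of a matched IDH1 knockdown line; nearly all actives have a fitted effect of over 55% in size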
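A 48-hour cytotoxicity screen used HT-1080-NT cells plated 2 hours before compound delivery. ATP-based CellTiter-Glo luminescence measured viability, normalized to DMSO and no-cell controls.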
KB-3-1 tox: kills parental KB-3-1 adenocarcinoma cells. 1.4% of 400,000 active. KB-3-1 viability, CellTiter-Glo ATP luminescence, 72 h. Potency, µM (series often up to 46.1 µM), usual class: cytotoxic. AID 1347075; further: nearly all actives have a fitted effect of over 60% in size
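Screening of KB-3-1 cells (DMEM, 10% FBS, phenol-red free) ran from lowest to highest compound concentration; after 72 h at 37 °C viability was read luminescently and curves fitted.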
ATXN2 expr inh: reduces ATXN2 reporter expression in HEK-293 cells; HEK-293 ATXN2-luciferase reporter, luminescence, 24 h; Potency, µM (top dose mostly 57 µM), most hits filed as inhibitors; 0.72% of 360,000 active; AID 1745845; further: nearly all actives have a fitted effect of over 55% in size
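ATXN2-luciferase reporter cells (luciferase flanked by upstream and downstream ATXN2 gene portions) were treated 24 h at 37 °C with compounds at up to 57 uM. SteadyGlo luminescence gave expression; GF-AFC fluorescence gave viability.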
HT1080 IDH1KD tx: toxicity to HT-1080 IDH1 knockdown cells (counter line) | HT-1080 IDH1 knockdown viability, ATP luminescence, 48 h | Potency, µM (titrated, usually from 46.1 µM), most hits filed as cytotoxic | 2% of 360,000 active
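Using the IDH1-knockdown HT-1080 line run in the same batch and compound series as the NT line, viability after 48 h at 37 °C was determined by CellTiter-Glo luminescence and expressed as % activity.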
KB-V1 cytotox: kills drug-selected multidrug resistant KB-V1 cells; 3.4% of 400,000 active; KB-V1 MDR cells viability, CellTiter-Glo, 72 h; Potency, µM (doses to about 46.1 µM), hits mostly cytotoxic; further: nearly all actives have a fitted effect of over 60% in size
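KB-V1 cells (P-gp-expressing MDR subline of KB-3-1) in phenol-red-free DMEM with 10% FBS were exposed to library compounds over a concentration series for 72 h at 37 degrees C. Viability read by CellTiter-Glo luminescence; concentration-effect curves fitted after normalization.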
ATXN viability: reduces viability in counter-screen for ATXN expression inhibitors; S2 cells (HEK-293 line with an ATXN2-luciferase reporter) viability, CellTiter-Fluor protease fluorescence, 24 h; Potency, µM (highest dose often 56.7 µM), actives largely listed as cytotoxic; 0.49% of 400,000 active; further: nearly all actives have a fitted effect of over 40% in size
A number is an active result; i = inactive; ? = inconclusive; nt = no result shown; ! = not confirmed by another sample; [ ] = remark or other dose. A selection: hits, their analogues and other compounds. The true share with any hit is near 6.2%. The call rests on the fitted dose curve; in most records, active means well fitted curve in the direction sought with a large enough effect; inconclusive means small, poorly fitted or top-dose-only effect, or another doubt; inactive means no such curve, though single readings can be large; an effect the other way counts as inactive or inconclusive.

SMILES	HT1080-NT tox	KB-3-1 tox	ATXN2 expr inh	HT1080 IDH1KD tx	KB-V1 cytotox	ATXN viability
COc1ccc(S(=O)(=O)N2c3ccc(F)cc3CCC2C)cc1 (stereo not drawn)	1.8µM	1.6µM	nt	3.7µM	1.6µM	?
COC(=O)C12OCC34C(CC5C(C)=C(O)C(=O)CC5(C)C3C(O)C1O)OC(=O)C(OC(=O)/C=C(\C)C(C)C)C24 (stereo not drawn)	?	0.18µM	i	0.026µM	3.3µM	?
COc1cc2c(c(OC)c1O)-c1ccc(OC)c(=O)cc1C(NC(=O)C(F)(F)F)CC2 (stereo not drawn)	0.013µM	?	i	?	?	?
O=Cc1cn(Cc2cccc([N+](=O)[O-])c2)c2ccccc12	i	?	0.45µM	i	?	?
Oc1cc(Cl)ccc1Oc1ccc(Cl)cc1Cl	?	i	40µM!	i	i	40µM!
N#Cc1ccc(Cn2cc(C=O)c3ccccc32)cc1	i	i	?	i	i	i
COC(=O)C(O)(c1ccc(NC(=S)NC(=O)c2ccc(Cl)cc2Cl)cc1)C(F)(F)F (stereo not drawn)	i	?	i	i	18µM	i
O=C(CI)c1ccc(Cl)cc1	nt	i	nt	nt	i	nt
CC(C)N(C(=O)CSc1nnc(-c2cc3ccccc3cc2O)n1Cc1ccco1)C(C)C	?	15µM	i	?	3.3µM	?
COc1ccc(OC)c(NC(=O)Cn2cc(C(=O)c3ccccc3F)c3ccccc32)c1	nt	?	i	nt	i	?
O=Cc1cn(Cc2c(F)cccc2Cl)c2ccccc12	i	?	nt	i	16µM	?
CCCS(=O)(=O)NC(=O)C1(C)CCCN(C(=O)c2ccccc2OC)C1 (stereo not drawn)	?	i	i	i	i	i
Cc1ccc2nc(-c3ccc(CN4CCC(n5c(=O)[nH]c6ccccc65)CC4)cc3)c(-c3ccccc3)nc2c1	?	?	i	?	?	?
CC1=C(N2CC2)C(=O)C(CO)=C(N2CC2)C1=O	?	0.46µM	0.12µM	0.0058µM	0.26µM	2.7µM
CC1[C@H]2Cc3ccc(O)cc3[C@]1(C)CCN2CCc1ccccc1 (stereo partly drawn)	?	i	i	15µM	?	i
CCCNC(=O)c1cc2c(c(-c3cccc(-c4cc5ccccc5o4)c3)n1)[C@@H](CCO)N(C(=O)NC(C)C)C2	?	?	i	?	18µM	?
Cc1nc(C)n(CC(O)COc2ccc3cc(Br)ccc3c2)n1 (stereo not drawn)	i	i	i	?	i	i
CC(O)(CS(=O)(=O)c1cccc(C(F)(F)F)c1)C(=O)Nc1cccc(C(F)(F)F)c1 (stereo not drawn)	i[9.24 µM]	i	i	?	i	i
O=C1CN=C(c2ccccc2Cl)c2cc(Cl)ccc2N1Cc1cccc(Cl)c1	nt	?	?	nt	15µM	?
COc1cccc(C(=O)C2CCCN(Cc3cccc(C)n3)C2)c1 (stereo not drawn)	i	i	nt	i	i	?
c1ccc(N2CCNCC2)cc1	nt	nt	i	nt	nt	i
Cc1cccc(CN2CCCC(C(=O)c3cccc(OC(C)C)c3)C2)n1 (stereo not drawn)	i	i	nt	i	i	32µM
CCOC(=O)C(O)(c1ccc(NC(=S)NC(=O)c2ccc(Cl)cc2Cl)c(C)c1)C(F)(F)F (stereo not drawn)	16µM	?	i	23µM	?	i
COc1ccc(CCNC(=O)c2ccc3c(c2)N=C(C)c2cc(C)ccc2S3)cc1OC	nt	i	?	nt	i	?
Cc1cccc(Cn2cc(C=O)c3ccccc32)c1	i	18µM	?	?	i	i
SMILES	HT1080-NT tox	KB-3-1 tox	ATXN2 expr inh	HT1080 IDH1KD tx	KB-V1 cytotox	ATXN viability
O=c1[nH]c2ccccc2n1C1CCN(Cc2ccc(-c3nc4ccc(F)cc4nc3-c3ccccc3)cc2)CC1	21µM	?	?	?	?	?
C[C@@H]1[C@@H]2Cc3ccc(O)cc3[C@@]1(C)CCN2CCc1ccccc1	nt	nt	nt	nt	nt	i
O=c1cccc2n1CC1CC2CN(Cc2cccc(Cl)c2Cl)C1 (stereo not drawn)	i	i	i	?	18µM	i
CC1CCN2c3nc4ccccn4c(=O)c3CC3(C(=O)N(C)C(=O)N(C)C3=O)C2C1 (stereo not drawn)	i	i	i	i	7.3µM	i
CC(O)(CS(=O)(=O)c1ccccc1)C(=O)Nc1ccc(C(F)(F)F)cc1 (stereo not drawn)	?	i	i	i	15µM	i
C=C(C)CSc1nnc([C@@H](N)Cc2c[nH]c3ccccc23)o1	i	i	i	i	i	?
Cc1ccc(N2CCN(C(=O)c3cn(CC4CCCCC4)nn3)C(C)C2)cc1 (stereo not drawn)	?	i	i	?	?	i
O=c1c2ccccc2nc(N2CCCC2)n1-c1ccc(Cl)cc1	i	?	i	i	23µM	i
CCCOc1ccc(N2C(=O)CC(N3CCC(O)(c4cccc(C(F)(F)F)c4)CC3)C2=O)cc1 (stereo not drawn)	i	i	i	i	i	?
Oc1ccc2c3c1O[C@H]1[C@@H](O)C=C[C@H]4[C@H](C2)NCC[C@@]341	nt	nt	nt	nt	nt	i
O=c1[nH]c2ccccc2n1C1CCN(Cc2ccc(-c3nc4ccccc4nc3-c3ccccc3)cc2)CC1	?	?	i	?	23µM	?
Cc1ccc(C(=O)COC(=O)c2cccc(NC(=O)c3ccc(Br)cc3)c2)cc1	nt	i	i	nt	?	?
COc1ccc(-c2nc(CN3C(=O)CN=C(c4ccccc4Cl)c4cc(Cl)ccc43)c(C)o2)cc1OC	nt	?	i	nt	?	?
CC(N)Cc1ccc2c(c1)OCO2 (stereo not drawn)	nt	nt	nt	nt	nt	i
CC(C)(N)Cc1ccc(Cl)cc1	nt	nt	i	nt	nt	i
O=c1cccc2n1CC1CC2CN(Cc2c(F)cccc2Cl)C1 (stereo not drawn)	i	i	i	i	?	i
CCN(CC)c1ccc2c(cc1=O)[C@@H](NC)CCc1cc(OC)c(OC)c(OC)c1-2	1.3µM	0.92µM	i	?	6.5µM	?
Cc1[nH]nc2ccc(-c3cncc(OC[C@@H](N)Cc4c[nH]c5ccccc45)c3)cc12	18µM	?	2.2µM	10µM	26µM	nt
O=Cc1cn(Cc2ccccc2F)c2ccccc12	i	i	?	i	i	i
CCOC(=O)c1c(N)n(Cc2ccco2)c2nc3ccccc3nc12	i	i	i	i	i	nt
CCN1c2nc3ccccn3c(=O)c2CC2(C(=O)N(C)C(=O)N(C)C2=O)C1C (stereo not drawn)	i	i	i	i	16µM	i
CN1C(=O)C(=Cc2ccccc2OCc2ccccc2Cl)C(=O)N(C)C1=O	16µM	?	?	16µM	i	i
CCO/N=C(\CC)C1=C(O)CC(c2c(C)cc(C)cc2C)CC1=O (stereo not drawn)	nt	nt	i	nt	nt	?
